# Test results reported in PMC7862700, “An all-to-all approach to the identification of sequence-specific readers for epigenetic DNA modifications on cytosine”.
# Experiments:
# Assay in all cases: DAPPL (digital affinity profiling via proximity ligation, sequencing); 10 mM Tris-HCl pH 7.5, 50 mM NaCl, 1 mM DTT, 4% glycerol, room temperature, 30 min; GST-TFs on glutathione beads, 16-mer random dsDNA library, 0.1% formaldehyde crosslink after washing; high values mean tight binding
# FLI1 = target: T1, FLI1 (Homo sapiens, UniProt Q01543 1-452); conditions: protein: recombinant; tags: N-terminal GST; dsDNA, one strand shown
# T1 sequence: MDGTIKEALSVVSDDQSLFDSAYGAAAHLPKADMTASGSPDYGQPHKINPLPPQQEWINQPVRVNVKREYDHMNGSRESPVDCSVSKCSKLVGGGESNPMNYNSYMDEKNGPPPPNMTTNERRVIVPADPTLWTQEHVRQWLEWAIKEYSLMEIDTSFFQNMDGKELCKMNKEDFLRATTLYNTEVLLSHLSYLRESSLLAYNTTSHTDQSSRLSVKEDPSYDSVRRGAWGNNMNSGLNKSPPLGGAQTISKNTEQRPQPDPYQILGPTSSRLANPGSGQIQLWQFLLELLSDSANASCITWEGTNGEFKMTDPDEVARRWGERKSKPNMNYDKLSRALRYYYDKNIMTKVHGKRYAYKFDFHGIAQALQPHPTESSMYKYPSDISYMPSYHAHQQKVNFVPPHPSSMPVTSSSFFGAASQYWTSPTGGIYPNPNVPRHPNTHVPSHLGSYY
# In short: (§1)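 Sequencing on an Illumina NextSeq500 followed washing, crosslinking with 0.1% formaldehyde, proximity ligation (BsaI/T4 ligase, 1 h, 37 °C) and PCR amplification of pools that had been incubated for 30 min at room temperature with 200 nmole of a random double-stranded 16-mer DNA library in Tris/NaCl/DTT/glycerol buffer. Each pool held DNA-barcoded human transcription factors, expressed in yeast as GST fusions and captured on glutathione beads, plus a tag-only sample. Binding signal is a hexamer's read frequency for a factor divided by its frequency in the tag-only sample.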
# ELK1 = target: T2, ELK1 (Homo sapiens, UniProt P19419 1-428); conditions: protein: recombinant; tags: N-terminal GST; dsDNA, one strand shown
# T2 sequence: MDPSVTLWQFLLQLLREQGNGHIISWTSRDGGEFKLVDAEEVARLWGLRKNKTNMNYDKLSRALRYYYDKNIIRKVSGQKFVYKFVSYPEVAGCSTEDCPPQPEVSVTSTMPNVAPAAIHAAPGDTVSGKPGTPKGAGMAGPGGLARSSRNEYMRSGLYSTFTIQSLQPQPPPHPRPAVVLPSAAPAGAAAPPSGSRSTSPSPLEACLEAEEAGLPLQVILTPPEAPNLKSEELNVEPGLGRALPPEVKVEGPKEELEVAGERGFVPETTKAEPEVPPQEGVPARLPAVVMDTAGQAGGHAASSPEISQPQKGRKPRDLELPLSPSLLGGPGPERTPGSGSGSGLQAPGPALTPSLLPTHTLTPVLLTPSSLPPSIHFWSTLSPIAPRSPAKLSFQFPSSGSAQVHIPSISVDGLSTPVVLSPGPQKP
# In short: as §1
# GABPA = target: T3, GABPA (Homo sapiens, UniProt Q06546 1-454); conditions: protein: recombinant; tags: N-terminal GST; dsDNA, one strand shown
# T3 sequence: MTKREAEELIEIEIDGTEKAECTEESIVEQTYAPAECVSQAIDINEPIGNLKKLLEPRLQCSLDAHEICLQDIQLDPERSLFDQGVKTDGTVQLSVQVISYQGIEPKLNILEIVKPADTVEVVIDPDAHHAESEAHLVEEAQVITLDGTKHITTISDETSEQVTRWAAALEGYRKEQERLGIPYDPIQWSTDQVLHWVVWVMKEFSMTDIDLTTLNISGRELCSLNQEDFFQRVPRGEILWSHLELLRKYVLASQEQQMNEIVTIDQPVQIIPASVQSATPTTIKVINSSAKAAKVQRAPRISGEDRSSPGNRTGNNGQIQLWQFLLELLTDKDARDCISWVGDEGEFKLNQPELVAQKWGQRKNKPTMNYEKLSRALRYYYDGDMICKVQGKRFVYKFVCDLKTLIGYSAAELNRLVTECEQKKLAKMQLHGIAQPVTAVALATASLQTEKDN
# In short: as §1
# ERG = target: T4, ERG (Homo sapiens, UniProt P11308 1-479); conditions: protein: recombinant; tags: N-terminal GST; dsDNA, one strand shown
# T4 sequence: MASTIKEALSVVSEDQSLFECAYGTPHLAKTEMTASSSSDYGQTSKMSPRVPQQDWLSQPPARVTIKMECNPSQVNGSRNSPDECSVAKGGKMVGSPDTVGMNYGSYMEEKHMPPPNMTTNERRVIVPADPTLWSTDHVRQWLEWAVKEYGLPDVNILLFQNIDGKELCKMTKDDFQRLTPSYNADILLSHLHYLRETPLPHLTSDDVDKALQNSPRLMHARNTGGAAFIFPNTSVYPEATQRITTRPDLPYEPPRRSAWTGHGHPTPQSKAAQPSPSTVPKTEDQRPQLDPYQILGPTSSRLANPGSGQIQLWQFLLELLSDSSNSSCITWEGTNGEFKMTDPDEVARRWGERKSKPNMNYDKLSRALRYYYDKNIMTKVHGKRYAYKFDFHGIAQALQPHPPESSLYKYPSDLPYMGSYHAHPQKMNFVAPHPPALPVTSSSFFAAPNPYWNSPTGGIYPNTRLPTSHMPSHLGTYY
# In short: as §1
# ELF1 = ELF1 (Homo sapiens, UniProt P32519 1-619); conditions: protein: recombinant; tags: N-terminal GST; dsDNA, one strand shown
# Chain of ELF1 (P32519 whole entry): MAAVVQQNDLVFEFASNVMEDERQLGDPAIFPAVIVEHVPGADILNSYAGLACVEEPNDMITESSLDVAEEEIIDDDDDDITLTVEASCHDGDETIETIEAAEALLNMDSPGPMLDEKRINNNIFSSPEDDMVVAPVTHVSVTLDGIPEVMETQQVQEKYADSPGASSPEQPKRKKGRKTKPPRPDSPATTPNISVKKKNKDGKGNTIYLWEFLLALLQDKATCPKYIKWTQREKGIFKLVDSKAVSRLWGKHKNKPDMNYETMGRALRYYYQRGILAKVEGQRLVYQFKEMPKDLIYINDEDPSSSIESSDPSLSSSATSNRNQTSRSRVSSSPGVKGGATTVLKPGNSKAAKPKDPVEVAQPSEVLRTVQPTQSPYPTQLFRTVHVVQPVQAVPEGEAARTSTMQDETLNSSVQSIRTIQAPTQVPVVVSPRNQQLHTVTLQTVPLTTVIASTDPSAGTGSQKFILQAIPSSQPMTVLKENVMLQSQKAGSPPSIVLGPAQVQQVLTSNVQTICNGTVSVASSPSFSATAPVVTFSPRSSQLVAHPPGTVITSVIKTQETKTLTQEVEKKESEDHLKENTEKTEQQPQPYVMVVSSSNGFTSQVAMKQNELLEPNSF
# In short: as §1
# EHF = target: T5, EHF (Homo sapiens, UniProt Q9NZC4 1-300); conditions: protein: recombinant; tags: N-terminal GST; dsDNA, one strand shown
# T5 sequence: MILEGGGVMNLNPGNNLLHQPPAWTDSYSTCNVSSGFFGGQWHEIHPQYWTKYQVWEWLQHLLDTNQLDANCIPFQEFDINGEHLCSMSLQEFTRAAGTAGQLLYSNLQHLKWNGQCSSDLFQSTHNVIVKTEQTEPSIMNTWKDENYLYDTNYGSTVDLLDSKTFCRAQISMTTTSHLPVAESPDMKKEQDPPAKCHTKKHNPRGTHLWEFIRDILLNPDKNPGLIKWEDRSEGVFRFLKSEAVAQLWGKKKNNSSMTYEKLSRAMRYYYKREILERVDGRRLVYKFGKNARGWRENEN
# In short: as §1
# SPI1 = SPI1 (Homo sapiens, UniProt P17947 1-270); conditions: protein: recombinant; tags: N-terminal GST; dsDNA, one strand shown
# In short: as §1
# SPIB = SPIB (Homo sapiens, UniProt Q01892 1-262); conditions: protein: recombinant; tags: N-terminal GST; dsDNA, one strand shown
# Chain of SPIB (Q01892 whole entry): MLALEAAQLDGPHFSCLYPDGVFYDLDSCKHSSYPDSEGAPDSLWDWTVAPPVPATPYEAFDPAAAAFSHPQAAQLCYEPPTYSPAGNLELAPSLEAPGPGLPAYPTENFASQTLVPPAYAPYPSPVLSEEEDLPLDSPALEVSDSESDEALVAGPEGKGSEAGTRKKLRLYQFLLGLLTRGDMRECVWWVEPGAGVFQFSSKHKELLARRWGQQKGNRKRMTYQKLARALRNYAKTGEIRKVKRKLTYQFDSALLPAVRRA
# In short: as §1
# ELK3 = target: T6, ELK3 (Homo sapiens, UniProt P41970 1-407); conditions: protein: recombinant; tags: N-terminal GST; dsDNA, one strand shown
# T6 sequence: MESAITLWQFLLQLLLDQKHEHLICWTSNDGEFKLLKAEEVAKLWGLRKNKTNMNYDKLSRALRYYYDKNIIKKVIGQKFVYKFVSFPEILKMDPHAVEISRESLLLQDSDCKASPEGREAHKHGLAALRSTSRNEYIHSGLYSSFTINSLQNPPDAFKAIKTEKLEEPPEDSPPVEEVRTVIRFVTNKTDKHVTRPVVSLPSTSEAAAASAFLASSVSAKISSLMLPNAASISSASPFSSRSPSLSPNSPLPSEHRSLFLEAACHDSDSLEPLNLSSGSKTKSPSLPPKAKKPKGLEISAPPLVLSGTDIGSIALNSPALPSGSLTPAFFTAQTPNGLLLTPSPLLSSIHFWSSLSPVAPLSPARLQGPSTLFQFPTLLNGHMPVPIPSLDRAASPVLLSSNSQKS
# In short: as §1
# FEV = target: T7, FEV (Homo sapiens, UniProt Q99581 1-238); conditions: protein: recombinant; tags: N-terminal GST; dsDNA, one strand shown
# T7 sequence: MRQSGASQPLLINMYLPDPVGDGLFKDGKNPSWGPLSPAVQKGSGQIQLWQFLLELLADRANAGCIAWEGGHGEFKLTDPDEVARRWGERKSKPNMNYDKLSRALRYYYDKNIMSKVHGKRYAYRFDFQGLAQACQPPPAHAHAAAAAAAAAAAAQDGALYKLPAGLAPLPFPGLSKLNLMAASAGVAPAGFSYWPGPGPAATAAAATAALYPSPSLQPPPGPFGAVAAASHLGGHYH
# In short: as §1
# ETV5 = ETV5 (Homo sapiens, UniProt P41161 1-510); conditions: protein: recombinant; tags: N-terminal GST; dsDNA, one strand shown
# Chain of ETV5 (P41161 whole entry): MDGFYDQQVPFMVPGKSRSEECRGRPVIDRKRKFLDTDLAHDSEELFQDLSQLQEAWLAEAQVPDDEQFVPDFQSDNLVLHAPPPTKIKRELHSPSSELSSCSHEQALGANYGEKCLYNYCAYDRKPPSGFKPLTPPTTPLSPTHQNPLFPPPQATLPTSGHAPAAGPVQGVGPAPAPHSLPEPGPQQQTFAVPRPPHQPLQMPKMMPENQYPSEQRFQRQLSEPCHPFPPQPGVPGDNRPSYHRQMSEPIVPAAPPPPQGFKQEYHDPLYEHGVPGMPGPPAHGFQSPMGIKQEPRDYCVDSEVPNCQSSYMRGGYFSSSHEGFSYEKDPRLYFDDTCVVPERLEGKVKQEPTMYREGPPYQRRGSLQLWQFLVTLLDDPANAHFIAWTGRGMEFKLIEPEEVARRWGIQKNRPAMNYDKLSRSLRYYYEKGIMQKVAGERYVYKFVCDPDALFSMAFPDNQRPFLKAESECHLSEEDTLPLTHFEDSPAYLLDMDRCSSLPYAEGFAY
# In short: as §1
# HSF1 = HSF1 (Homo sapiens, UniProt Q00613 1-529); conditions: protein: recombinant; tags: N-terminal GST; chain copies: 3; dsDNA, one strand shown
# Chain of HSF1 (Q00613 whole entry): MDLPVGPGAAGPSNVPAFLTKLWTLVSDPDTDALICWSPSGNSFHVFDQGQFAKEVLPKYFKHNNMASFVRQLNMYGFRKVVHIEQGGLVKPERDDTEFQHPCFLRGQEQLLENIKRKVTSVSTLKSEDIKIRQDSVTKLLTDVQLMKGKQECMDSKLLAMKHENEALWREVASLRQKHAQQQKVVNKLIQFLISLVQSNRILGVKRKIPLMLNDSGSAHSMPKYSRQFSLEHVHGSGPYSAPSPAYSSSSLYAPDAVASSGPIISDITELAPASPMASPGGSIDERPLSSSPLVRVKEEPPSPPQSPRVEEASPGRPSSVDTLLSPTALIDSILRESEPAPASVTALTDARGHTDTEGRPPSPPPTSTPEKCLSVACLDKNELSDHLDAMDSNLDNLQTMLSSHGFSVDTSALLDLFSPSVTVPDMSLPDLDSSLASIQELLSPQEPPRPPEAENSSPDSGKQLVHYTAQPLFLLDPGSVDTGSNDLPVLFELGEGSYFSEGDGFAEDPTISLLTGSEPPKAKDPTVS
# In short: as §1
# SPIC = target: T8, SPIC (Homo sapiens, UniProt Q8N5J4 1-248); conditions: protein: recombinant; tags: N-terminal GST; dsDNA, one strand shown
# T8 sequence: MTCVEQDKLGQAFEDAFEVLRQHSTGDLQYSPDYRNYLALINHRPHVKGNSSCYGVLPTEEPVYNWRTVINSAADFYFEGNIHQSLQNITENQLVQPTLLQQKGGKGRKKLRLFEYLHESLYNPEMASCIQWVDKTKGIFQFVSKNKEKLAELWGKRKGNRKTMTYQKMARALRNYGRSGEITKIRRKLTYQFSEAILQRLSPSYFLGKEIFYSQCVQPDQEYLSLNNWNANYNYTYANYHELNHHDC
# In short: as §1
# ELF4 = ELF4 (Homo sapiens, UniProt Q99607 1-663); conditions: protein: recombinant; tags: N-terminal GST; dsDNA, one strand shown
# Chain of ELF4 (Q99607 whole entry): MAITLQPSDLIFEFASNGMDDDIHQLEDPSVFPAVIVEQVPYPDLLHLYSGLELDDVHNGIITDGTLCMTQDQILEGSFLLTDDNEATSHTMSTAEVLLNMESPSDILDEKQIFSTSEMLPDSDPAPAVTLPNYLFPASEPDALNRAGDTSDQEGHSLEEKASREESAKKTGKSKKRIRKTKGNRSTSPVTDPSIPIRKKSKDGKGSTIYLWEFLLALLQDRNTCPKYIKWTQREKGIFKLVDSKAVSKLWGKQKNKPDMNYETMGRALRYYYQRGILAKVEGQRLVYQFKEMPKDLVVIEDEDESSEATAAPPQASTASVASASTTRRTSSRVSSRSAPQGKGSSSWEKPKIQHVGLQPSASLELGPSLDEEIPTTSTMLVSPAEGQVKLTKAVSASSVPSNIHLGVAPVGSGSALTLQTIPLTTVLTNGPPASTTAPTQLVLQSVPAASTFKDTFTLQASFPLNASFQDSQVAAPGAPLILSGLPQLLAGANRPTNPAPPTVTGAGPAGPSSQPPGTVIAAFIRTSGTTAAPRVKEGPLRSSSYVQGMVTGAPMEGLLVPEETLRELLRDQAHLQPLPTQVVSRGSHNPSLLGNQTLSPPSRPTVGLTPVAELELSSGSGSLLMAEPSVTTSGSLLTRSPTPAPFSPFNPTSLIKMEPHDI
# In short: as §1
# ELK4 = target: T9, ELK4 (Homo sapiens, UniProt P28324-2 1-405); conditions: protein: recombinant; tags: N-terminal GST; dsDNA, one strand shown
# T9 sequence: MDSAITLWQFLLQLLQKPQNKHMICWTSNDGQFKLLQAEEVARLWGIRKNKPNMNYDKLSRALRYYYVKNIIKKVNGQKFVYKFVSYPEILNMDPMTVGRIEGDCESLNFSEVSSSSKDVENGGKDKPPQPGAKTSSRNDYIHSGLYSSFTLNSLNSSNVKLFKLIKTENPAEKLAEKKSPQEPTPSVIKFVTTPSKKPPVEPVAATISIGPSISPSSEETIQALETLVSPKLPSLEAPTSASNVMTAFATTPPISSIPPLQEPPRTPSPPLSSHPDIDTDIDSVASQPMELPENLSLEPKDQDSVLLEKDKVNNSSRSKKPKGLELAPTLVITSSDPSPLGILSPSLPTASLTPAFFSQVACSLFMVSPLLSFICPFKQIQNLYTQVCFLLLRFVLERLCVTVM
# In short: as §1
# ETV2 = target: T10, ETV2 (Homo sapiens, UniProt O00321 1-342); conditions: protein: recombinant; tags: N-terminal GST; dsDNA, one strand shown
# T10 sequence: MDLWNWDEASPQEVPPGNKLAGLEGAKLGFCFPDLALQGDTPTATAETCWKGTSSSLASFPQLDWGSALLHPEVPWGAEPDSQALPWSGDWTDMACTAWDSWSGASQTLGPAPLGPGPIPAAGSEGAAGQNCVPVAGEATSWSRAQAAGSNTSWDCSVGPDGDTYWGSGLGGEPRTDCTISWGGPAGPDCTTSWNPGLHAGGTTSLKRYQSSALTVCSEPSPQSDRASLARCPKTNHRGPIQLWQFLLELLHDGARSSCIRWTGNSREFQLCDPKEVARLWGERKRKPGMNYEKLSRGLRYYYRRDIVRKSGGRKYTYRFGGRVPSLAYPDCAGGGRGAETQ
# In short: as §1
# ELF3 = target: T11, ELF3 (Homo sapiens, UniProt P78545 1-371); conditions: protein: recombinant; tags: N-terminal GST; dsDNA, one strand shown
# T11 sequence: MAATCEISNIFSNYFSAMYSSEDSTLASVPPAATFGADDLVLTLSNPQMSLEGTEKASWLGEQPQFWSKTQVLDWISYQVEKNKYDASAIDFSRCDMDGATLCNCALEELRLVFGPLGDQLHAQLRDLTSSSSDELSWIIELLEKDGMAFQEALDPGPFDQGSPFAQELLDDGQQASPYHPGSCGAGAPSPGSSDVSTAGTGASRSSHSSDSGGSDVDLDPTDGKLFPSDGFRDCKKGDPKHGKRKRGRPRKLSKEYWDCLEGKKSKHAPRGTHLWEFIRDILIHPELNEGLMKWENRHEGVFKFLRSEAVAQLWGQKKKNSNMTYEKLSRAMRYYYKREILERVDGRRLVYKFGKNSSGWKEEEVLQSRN
# In short: as §1
# CRX = CRX (Homo sapiens, UniProt O43186 1-299); conditions: protein: recombinant; tags: N-terminal GST; dsDNA, one strand shown
# Chain of CRX (O43186 whole entry): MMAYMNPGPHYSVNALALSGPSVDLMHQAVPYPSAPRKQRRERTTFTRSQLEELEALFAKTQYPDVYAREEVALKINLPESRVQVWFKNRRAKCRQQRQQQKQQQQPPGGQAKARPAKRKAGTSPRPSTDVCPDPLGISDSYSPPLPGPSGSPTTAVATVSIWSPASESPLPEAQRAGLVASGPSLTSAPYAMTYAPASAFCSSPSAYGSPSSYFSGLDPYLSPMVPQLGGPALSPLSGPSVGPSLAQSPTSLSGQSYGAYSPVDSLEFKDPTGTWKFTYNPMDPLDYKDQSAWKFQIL
# In short: as §1
# ETV1 = ETV1 (Homo sapiens, UniProt P50549 1-477); conditions: protein: recombinant; tags: N-terminal GST; dsDNA, one strand shown
# Chain of ETV1 (P50549 whole entry): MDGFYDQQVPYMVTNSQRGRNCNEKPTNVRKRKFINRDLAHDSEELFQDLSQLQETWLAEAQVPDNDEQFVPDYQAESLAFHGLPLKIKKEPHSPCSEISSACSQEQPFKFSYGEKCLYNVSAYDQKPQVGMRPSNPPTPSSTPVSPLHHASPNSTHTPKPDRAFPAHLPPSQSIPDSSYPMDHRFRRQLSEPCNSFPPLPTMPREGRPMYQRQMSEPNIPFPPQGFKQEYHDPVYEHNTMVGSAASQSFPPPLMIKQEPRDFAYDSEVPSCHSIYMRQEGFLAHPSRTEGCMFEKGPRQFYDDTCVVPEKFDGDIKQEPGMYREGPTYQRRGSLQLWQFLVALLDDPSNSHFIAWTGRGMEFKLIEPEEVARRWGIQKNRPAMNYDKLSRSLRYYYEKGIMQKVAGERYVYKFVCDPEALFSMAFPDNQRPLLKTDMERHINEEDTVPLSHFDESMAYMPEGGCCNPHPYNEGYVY
# In short: as §1
sequence,measurement,setting,value
ATTATG,binding signal,FLI1,"1.3 fold enrichment (6-mer frequency, TF over GST control)"
same,binding signal,ELK1,"1.18 fold enrichment (6-mer frequency, TF over GST control)"
same,binding signal,GABPA,"1.16 fold enrichment (6-mer frequency, TF over GST control)"
same,binding signal,ERG,"1.2 fold enrichment (6-mer frequency, TF over GST control)"
same,binding signal,ELF1,"1.2 fold enrichment (6-mer frequency, TF over GST control)"
same,binding signal,EHF,"1.25 fold enrichment (6-mer frequency, TF over GST control)"
same,binding signal,SPI1,"1.25 fold enrichment (6-mer frequency, TF over GST control)"
same,binding signal,SPIB,"1.25 fold enrichment (6-mer frequency, TF over GST control)"
same,binding signal,ELK3,"1.17 fold enrichment (6-mer frequency, TF over GST control)"
same,binding signal,FEV,"1.13 fold enrichment (6-mer frequency, TF over GST control)"
same,binding signal,ETV5,"1.26 fold enrichment (6-mer frequency, TF over GST control)"
same,binding signal,HSF1,"1.68 fold enrichment (6-mer frequency, TF over GST control)"
same,binding signal,SPIC,"1.42 fold enrichment (6-mer frequency, TF over GST control)"
same,binding signal,ELF4,"1.22 fold enrichment (6-mer frequency, TF over GST control)"
same,binding signal,ELK4,"1.11 fold enrichment (6-mer frequency, TF over GST control)"
same,binding signal,ETV2,"1.03 fold enrichment (6-mer frequency, TF over GST control)"
same,binding signal,ELF3,"1.48 fold enrichment (6-mer frequency, TF over GST control)"
same,binding signal,CRX,"2.58 fold enrichment (6-mer frequency, TF over GST control)"
same,binding signal,ETV1,"1.21 fold enrichment (6-mer frequency, TF over GST control)"
